This excerpt belongs to a sample that is enriched for hits.
Cruzain inh noDet – cruzain (T. cruzi) inhibition without detergent; Potency, µM, for the others: max response, negative = inhibition, usual class: inhibitors; 200,000 compounds, 2.3% hits; purified cruzain, Z-FR-AMC fluorescence, no detergent; P25779;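 further: plate controls were enzyme without inhibitor for no effect and buffer without enzyme for full effect; nearly all actives have a fitted effect of over 40% in size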
Target sequence (P25779 123-467 limits assumed): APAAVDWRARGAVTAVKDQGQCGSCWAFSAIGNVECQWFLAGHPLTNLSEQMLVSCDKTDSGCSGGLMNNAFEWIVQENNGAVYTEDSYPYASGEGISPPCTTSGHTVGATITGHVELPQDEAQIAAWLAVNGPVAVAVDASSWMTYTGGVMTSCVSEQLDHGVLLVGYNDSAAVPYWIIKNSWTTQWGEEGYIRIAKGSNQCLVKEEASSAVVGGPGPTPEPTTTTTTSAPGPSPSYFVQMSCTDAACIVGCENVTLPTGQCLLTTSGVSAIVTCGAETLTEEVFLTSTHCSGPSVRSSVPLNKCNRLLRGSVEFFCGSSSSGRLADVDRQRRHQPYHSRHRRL
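Detergent-free condition (0.00005% Triton X-100) in acetate buffer pH 5.5 with DTT. 1.5 nM enzyme and compound were pre-mixed 15 min, then 2 uM Z-FR-AMC substrate added; reaction progress from fluorescence change between first and third reads (60 s).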
NS1 function inh – inhibitors of influenza NS1 protein function. AID 2326. 270,000 compounds, 0.4% hits. Potency, µM (top dose mostly 46.1 µM), inactives show top-dose activity, positive = more growth; calls by dose curve; further: actives are rising curves; nearly all actives have a fitted effect of over 50% in size
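Compounds were scored for reversing the slow growth caused by influenza A NS1 in S. cerevisiae, measured by optical density at 600 nm. Assay medium contained 2% galactose at pH 6.0; NS1-free yeast of the same strain were the positive control.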
Cruzain Triton – inhibitors of Trypanosoma cruzi cruzain with detergent; Potency, µM, for inactives: max response, negative = inhibition, usual class: inhibitors; 200,000 compounds, 0.43% hits; purified cruzain, Z-FR-AMC fluorescence, 0.01% Triton; P25779;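 further: plate controls were neutral wells for no effect and buffer without enzyme for full effect; nearly all actives have a fitted effect of over 40% in size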
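Cruzain (1.5 nM) preincubated 15 min at RT with compound in 100 mM sodium acetate pH 5.5, 5 mM DTT, 0.01% Triton X-100. Reaction started with 2 uM Z-FR-AMC; AMC fluorescence (ex 360/em 450 nm) change over 60 s gave rate.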
* hit, by the source's call; ? = inconclusive; . = no result shown. Unless noted, the call rests on the fitted dose curve; in most records, active means well fitted curve in the direction sought with a large enough effect; inconclusive means small, poorly fitted or top-dose-only effect, or another doubt; inactive means no such curve, though single readings can be large; an effect the other way counts as inactive or inconclusive. Potency means the concentration at half of the fitted maximal effect.

SMILES	Cruzain inh noDet	NS1 function inh	Cruzain Triton
O=C(O)C[C@H](NC(=O)CP(=O)(O)O)C(=O)O.[NH-][C@@H]1CCCC[C@@H]1[NH-].[Pt]	6%	-8%	7%
C[n+]1ccccc1/C=N/O	10%	5%	0%
Cc1ccccc1N1CCN(C2=NC(=O)/C(=C\c3cccs3)S2)CC1	?	-7%	-14%
Cc1ccc(S(=O)(=O)N/N=C2/CC(c3ccccc3)Oc3ccccc32)cc1 (stereo not given)	25µM*	?	-3%
Cc1ccc(N2C(=O)c3cccc4c(Oc5ccccc5[N+](=O)[O-])ccc(c34)C2=O)c(C)c1	25µM*	16%	-7%
O=C(Nc1ccc2nc(-c3cccs3)[nH]c2c1)c1ccco1	20µM*	1%	-22%
Cc1ccccc1NC(=O)c1ccccc1-c1ccccc1	.	-21%	.
COc1cc(/C=C(\C#N)c2nc3ccccc3[nH]2)ccc1OCc1cccc(C(F)(F)F)c1	1%	.	-4%
CCN(C(=O)Cn1c(=O)n(Cc2ccc3c(c2)OCO3)c(=O)c2ccc(C(=O)NC3CCCCC3)cc21)c1cccc(C)c1	32µM*	.	-3%
Nc1nnc(SCC(=O)c2ccc3ccccc3c2)s1	32µM*	21%	-5%
O=C(N/N=C\c1ccc(CNS(=O)(=O)c2ccccc2)o1)C(=O)Nc1ccc(F)cc1	?	2%	1%
CC(=O)NCCNC(=O)c1ccc2c(=O)n(CCc3ccccc3)c(=O)[nH]c2c1	-4%	.	2%
C/C(=N\NC(=O)Cc1cc(=O)[nH][nH]1)c1cccc([N+](=O)[O-])c1	3%	27%	-3%
CCc1ccc(NC(=O)C2CCCN(S(=O)(=O)c3cnc[nH]3)C2)cc1 (stereo not given)	.	-11%	.
Cc1cc(C)cc(NC(=O)C2CCCN(C(=O)c3cnn(-c4ccccc4)c3-n3cccc3)C2)c1 (stereo not given)	?	.	-8%
NC(=O)c1cc(-c2ccccc2)nc(Oc2ccccc2)n1	-14%	-9%	-3%
COc1ccc(C(=O)Nc2nnc(S(=O)(=O)N(C)c3ccc(C)cc3)s2)cc1	-4%	.	-2%
CCC(=O)N1CC2(CC(c3cccc(NC(=O)CC(c4ccccc4)c4ccccc4)c3)=NO2)C[C@H]1C(N)=O (stereo not given in full)	.	-5%	.
COc1ccc(NC(=O)C(=O)NCC(c2cccnc2)N2CCc3ccccc3C2)cc1 (stereo not given)	0%	.	-2%
Cc1cccc(N2CCN(C3(c4ccccc4)C(=O)c4ccccc4C3=O)CC2)c1C	-6%	.	-1%
Cc1ccc(N2CCN(C3=NC(=O)C(Cc4ccccc4)S3)CC2)cc1 (stereo not given)	-4%	-10%	28µM*
COc1cccc(-n2c(SCC(=O)Nc3cccc(Cl)c3)nc3c(oc4ccccc43)c2=O)c1	13µM*	.	-3%
O=S(=O)(Nc1ccc(C(F)(F)F)cc1)c1ccc2c(c1)OCCO2	7%	.	-13%
Oc1ccc(-c2sc(Nc3ccccc3)n[n+]2-c2ccc(F)cc2)cc1	.	1%	.
COc1ccc(C(=O)NCc2ccc3c(c2)CCN3C(=O)c2ccc(F)cc2)cc1	10%	.	0%
SMILES	Cruzain inh noDet	NS1 function inh	Cruzain Triton
CN(C)c1ncnc2ccc(-c3cccc(C#N)c3)cc12	-11%	.	-7%
O=[N+]([O-])c1cc(-c2nc(-c3ccccc3)no2)ccc1NCCc1ccccc1	6%	.	-6%
NC(=O)NC(=O)CC1S/C(=N/N=C/c2ccccc2)NC1=O (stereo not given)	.	13%	.
O=C(/C=C/c1ccccc1)NC(=S)Nc1ccc2c3c(cccc13)CC2	13µM*	25%	-6%
COC(=O)C1=C(C)NC(C)=C(C(=O)OCCNCc2ccccc2)C1c1cccc([N+](=O)[O-])c1 (stereo not given)	6%	.	-2%
COc1ccc(C2C(C#N)=C(N)N3C(=C2C#N)Sc2ccccc23)cc1 (stereo not given)	6.3µM*	0%	-7%
CC(C)[N+]1(C)C2CCC1CC(OC(=O)C(CO)c1ccccc1)C2 (stereo not given)	6%	.	1%
CC1(C)OC[C@@H]2O[C@H](n3cnc4c(N)nc(Cl)nc43)[C@@H](OS(C)(=O)=O)[C@@H]2O1	6%	-8%	6%
COc1ccc(-n2c(C(C)n3nc(C)c([N+](=O)[O-])c3C)n[nH]c2=S)cc1 (stereo not given)	-3%	9%	-2%
Fc1ccc(NC(=S)N2CCN(c3cccc(C(F)(F)F)c3)CC2)cc1	-2%	2%	-6%
CSc1ccc(CCNC(=O)C(C)n2c(C)c3cnn(-c4ccccc4)c(=O)c3c2C)cc1 (stereo not given)	?	.	-8%
COc1ccc(-c2nn(-c3ccccc3)cc2/C=C2/SC(=S)N(CCC(=O)O)C2=O)cc1	.	3%	.
Cc1cnc(CNc2nc(-c3ccc(C(=O)N(C)C)cc3)nc3ccccc23)cn1	-3%	.	-2%
NS(=O)(=O)c1ccc(N/N=C/c2cn(-c3ccccc3)nc2-c2ccccc2)c([N+](=O)[O-])c1	.	0%	.
COc1ccc2c(-c3cc4ccc(OCc5ccc(F)cc5)cc4oc3=O)cc(=O)oc2c1	10µM*	13%	-7%
CS(=O)(=O)c1sc2nc(-c3cccs3)cc(-c3ccccc3)c2c1N	20µM*	4%	-18%
COc1ccc(NC(=O)C2CCN(S(=O)(=O)c3c(C)noc3/C=C/c3cccs3)CC2)cc1Cl	10µM*	.	-4%
Cn1c(=O)c(-c2cc(F)cc(F)c2)nc2cnc(N3CCOCC3)nc21	9%	.	3%
COC(=O)/C=c1/s/c(=C(/C#N)C(=O)NCc2ccccc2)n(-c2ccccc2)c1=O	?	3%	1%
CCCN(CCC)S(=O)(=O)c1ccc(C(=O)Nc2cc3oc4ccccc4c3cc2OC)cc1	16µM*	3%	-10%
COc1ccc(/C=N/NC(=O)c2nc(-c3ccccc3)n(-c3ccccc3)n2)cc1	-19%	-22%	-8%
CC(=O)c1cccc(NS(=O)(=O)c2ccc(N/C=C\C(=O)c3ccc(F)cc3)cc2)c1	?	5%	-3%
CN(Cc1ccccc1)S(=O)(=O)c1ccc2[nH]c(=O)oc2c1	.	11%	.
COC(=O)c1c(NC(=O)c2ccccc2C(=O)O)sc2c1CCC2	.	27%	.
O=C(c1ccc2c(c1)N(Cc1cccc(Cl)c1)C(=O)c1ccccc1S2=O)N1CCN(c2cccc(C(F)(F)F)c2)CC1 (stereo not given)	25µM*	.	-3%
SMILES	Cruzain inh noDet	NS1 function inh	Cruzain Triton
COc1ccc(CN(Cc2ccco2)c2cnc(S(C)(=O)=O)nc2C(=O)Nc2ccc(C)c(C)c2)cc1	20µM*	.	-3%
Cc1nc2ccccc2cc1C[N+]12CN3CN(CN(C3)C1)C2	-8%	-6%	3%
COc1ccc(NC(=O)c2ccc3c(=O)n4nc(Nc5cc(C)ccc5C)sc4nc3c2)cc1	1%	.	-3%
CN1CCN(c2ncc3nc(-c4ccccc4)c(=O)n(-c4ccccc4)c3n2)CC1	?	.	25µM*
COc1cc2c(cc1NC(=O)COC(=O)C(CCSC)NC(=O)c1ccccc1Cl)oc1ccccc12 (stereo not given)	25µM*	-2%	?
O=[N+]([O-])c1ccc(N/N=C/c2ccc[nH]2)cc1	25µM*	?	-24%
Cc1ccc2nc(-c3ccc(NC(=O)c4ccco4)cc3)[nH]c2c1	-1%	-12%	25µM*
COc1ccc(C2Nc3ccccc3C(=O)N2Cc2ccco2)cc1COc1ccc([N+](=O)[O-])cc1 (stereo not given)	?	0%	0%
CN(Cc1ccco1)c1nc(-c2ccccc2C(F)(F)F)nc2ccccc12	-1%	.	-6%

Assay outcomes as filed in PubChem.
